# PubChem BioAssay (NCATS)
# Inconclusive results are not listed. The list shows a part of the results. Activity calls are given as the source filed them. Unless noted, the call rests on the fitted dose curve.
# Key:
# [1] = qHTS for Inhibitors of the Functional Ribonucleoprotein Complex (vRNP) of Lassa (LASV) Arenavirus: Viability assay - alamar blue signal for LASV Primary Screen (AID 1347083; calls by dose curve; tested in HEK293 reporter line; further: nearly all actives have a fitted effect of over 80% in size; further: potency means the concentration at half of the fitted maximal effect)
# [2] = Confirmatory qHTS for VERO E6 Cytotoxicity Assay: Counterscreen for SARS-CoV-2 CPE Assay (AID 1508605); further: potency means the concentration at half of the fitted maximal effect; nearly all actives have a fitted effect of over 60% in size
# [3] = Cytotoxicity counterscreen for inhibitors of SARS-CoV-2 cell entry (AID 1645845); further: nearly all actives have a fitted effect of over 50% in size; further: potency means the concentration at half of the fitted maximal effect
# Summary of the method: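 Counterscreen run in the same HEK293-ACE2 line as the pseudotyped-particle entry assay, without particles. Viability after 48 h at 37 C was read as ATP luminescence, scaled between cell-containing and cell-free wells.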
# [4] = Primary qHTS to identify inhibitors of SARS-CoV-2 cell entry (AID 1645846); settings: activity change, negative = inhibition: at 57.1 µM (top of the series) unless noted; further: nearly all actives have a fitted effect of over 45% in size; further: potency means the concentration at half of the fitted maximal effect
# Summary of the method: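 Data are normalized to wells receiving SARS-CoV-2-S pseudoparticles and those given bald particles. Entry signal was luciferase luminescence in stable hACE2 Expi293F cells, 48 hr post-infection, after 1 hr compound pretreatment.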
# [5] = qHTS for Inhibitors of the Functional Ribonucleoprotein Complex (vRNP) of Lymphocytic Choriomeningitis Arenaviruses (LCMV): Viability assay - alamar blue signal for LCMV Primary Screen (AID 1347085; calls by dose curve; tested in HEK293 reporter line; further: nearly all actives have a fitted effect of over 80% in size; further: potency means the concentration at half of the fitted maximal effect)
# [6] = Confirmatory qHTS to identify inhibitors of SARS-CoV-2 cell entry (AID 1645844); further: potency means the concentration at half of the fitted maximal effect; nearly all actives have a fitted effect of over 45% in size
# Summary of the method: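 HEK293-ACE2, overnight seeding; cpd 1 h, 37C/5% CO2; + SARS-CoV-2-S MLV PP (Wuhan-Hu-1, ΔC19); 48 h; Bright-Glo luminescence. Data normalised to S PP and bald PP wells.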
# [7] = VSVG counterscreen qHTS to identify inhibitors of SARS-CoV-2 cell entry (AID 1645847); further: potency means the concentration at half of the fitted maximal effect; nearly all actives have a fitted effect of over 65% in size
# Summary of the method: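 Counterscreen using VSV-G (not spike) pseudotyped MLV particles on ACE2-expressing Expi293F cells after 1 h compound preincubation; infection ran 48 h at 37 °C. Data normalized to VSV-G PP and bald-PP wells.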
# [8] = biological target: DNA polymerase eta (Homo sapiens) (UniProt Q9Y253); experiment: qHTS for Inhibitors of Polymerase Eta: Confirmatory Assay for Cherry-picked Compounds (AID 720502; active means well fitted curve in the direction sought with a large enough effect; an effect the other way counts as inactive or inconclusive; further: potency means the concentration at half of the fitted maximal effect); settings: Pol eta primer extension, TAMRA/BHQ fluorescence, 10 min
# Summary of the method: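 Quenched-fluorescence replication assay: 10 nM Pol eta, 50 nM substrate final, 15 min compound preincubation at room temperature, 10 min kinetic reaction read at 525/598 nm.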
# [9] = biological target: Peroxisome proliferator-activated receptor delta (Homo sapiens) (UniProt Q03181); experiment: qHTS assay for small molecule agonists of peroxisome proliferator-activated receptor delta signaling (AID 588534);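 further: 0% = DMSO basal wells and 100% = positive control agonist at 10 µM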
# Summary of the method: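 Agonist-mode beta-lactamase reporter readout (CCF4 dye, 2 h at RT) after 18 h at 37 °C exposure to a titration; Hill-equation fitting gave EC50 and maximal response.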
# [10] = biological target: Nucleoprotein (Lymphocytic choriomeningitis virus (strain Armstrong)) (UniProt P09992); experiment: qHTS for Inhibitors of the Functional Ribonucleoprotein Complex (vRNP) of Lymphocytic Choriomeningitis Arenaviruses (LCMV): LCMV Primary Screen - GLuc reporter signal (AID 1347086); further: nearly all actives have a fitted effect of over 70% in size; further: potency means the concentration at half of the fitted maximal effect; on activity change, negative = inhibition: on the % scale 0 is the no-effect control and ±100 the full control effect
# [11] = biological target: Alpha-galactosidase (Coffea arabica) (UniProt Q42656); experiment: Counterscreen for Glucocerebrosidase Inhibitors: qHTS Assay for Coffee Bean alpha-Galactosidase at pH 4.5 (AID 957; active means well fitted curve in the direction sought with a large enough effect; an effect the other way counts as inactive or inconclusive;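 further: plate controls were enzyme alone for no effect and no enzyme for full effect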)
# Summary of the method: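 Fluorogenic qHTS at pH 4.5 (citrate buffer with Tween-20): 2 nM enzyme, 80 uM 4-MU-alpha-galactoside substrate, compound titrated 0.7 nM to 77 uM, 20 min room temperature. Glycine/NaOH stop; 4-MU read Ex 365/Em 440; Hill-equation AC50 against no-enzyme and enzyme controls.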
# [12] = Inducers of the Endoplasmic Reticulum Stress Response (ERSR) in human glioma: Validation (AID 504836; active means well fitted curve in the direction sought with a large enough effect; an effect the other way counts as inactive or inconclusive; further: 0% is about no effect)
# Summary of the method: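 Stably transfected U87-MG glioma cells carrying a GRP78-based luciferase sensor; 16 h compound incubation. Luminescence end-point read 10 min after Bright-Glo addition at room temperature.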
# [13] = qHTS profiling of the MIPE4 collection as inhibitors of Plasmodium falciparum (DD2) proliferation (AID 743345; call rule not given here); settings: P. falciparum Dd2 in erythrocytes, SYBR Green DNA, 72 h; at 28.5 µM (top of the series) unless noted
# Summary of the method: (§1)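 Parasite DNA was quantified by SYBR Green I fluorescence (ex 485, em 535 nm) after overnight lysis in saponin/Triton buffer at room temperature. Cultures at 0.3% parasitemia and 2.5% hematocrit were first exposed to compound for 72 h at 37 C; signals were normalised to artemisinin (0.29 uM) and vehicle wells.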
# [14] = biological target: Alpha-galactosidase (Coffea arabica) (UniProt Q42656); experiment: Counterscreen for Glucocerebrosidase Inhibitors: qHTS Assay for Coffee Bean alpha-Galactosidase at pH 5.9 (AID 998; active means well fitted curve in the direction sought with a large enough effect; an effect the other way counts as inactive or inconclusive;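 further: plate controls were uninhibited enzyme for no effect and no-enzyme basal signal for full effect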)
# Summary of the method: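 Enzyme 2 nM + cpd (0.7 nM–77 uM titration) + 4-MU-alpha-Gal 80 uM, pH 5.9 citrate/Tween-20, RT 20 min, NaOH/glycine stop pH 10, fluor 365/440. Normalized to no-enzyme and full-activity controls; Hill-fit AC50.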
# [15] = qHTS profiling of the MIPE4 collection as inhibitors of Plasmodium falciparum (3D7) proliferation (AID 743344; call rule not given here;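 further: scaled between DMSO vehicle wells and 0.29 µM artemisinin as full inhibition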); settings: P. falciparum 3D7 in erythrocytes, SYBR Green DNA fluorescence, 72 h; at 28.5 µM (top of the series) unless noted
# Summary of the method: as §1
# Nucleoprotein (Lymphocytic choriomeningitis virus (strain Armstrong)), sequence (P09992 whole entry, looked up): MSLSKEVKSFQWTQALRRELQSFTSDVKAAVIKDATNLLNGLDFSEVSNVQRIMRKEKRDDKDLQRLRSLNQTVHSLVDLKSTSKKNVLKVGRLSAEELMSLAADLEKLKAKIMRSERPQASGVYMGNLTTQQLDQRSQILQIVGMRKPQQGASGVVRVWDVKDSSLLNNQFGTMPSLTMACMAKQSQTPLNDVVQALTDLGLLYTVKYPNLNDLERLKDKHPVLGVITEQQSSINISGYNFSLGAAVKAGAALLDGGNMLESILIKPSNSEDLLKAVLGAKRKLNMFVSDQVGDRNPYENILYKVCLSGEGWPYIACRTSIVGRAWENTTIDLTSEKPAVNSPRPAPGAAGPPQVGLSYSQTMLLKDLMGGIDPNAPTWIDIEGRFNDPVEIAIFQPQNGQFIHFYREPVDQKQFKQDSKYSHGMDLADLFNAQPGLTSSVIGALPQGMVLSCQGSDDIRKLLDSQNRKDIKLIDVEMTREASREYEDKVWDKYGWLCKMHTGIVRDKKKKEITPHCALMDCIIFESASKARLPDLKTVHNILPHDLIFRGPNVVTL
# Alpha-galactosidase (Coffea arabica), sequence (Q42656 whole entry, looked up): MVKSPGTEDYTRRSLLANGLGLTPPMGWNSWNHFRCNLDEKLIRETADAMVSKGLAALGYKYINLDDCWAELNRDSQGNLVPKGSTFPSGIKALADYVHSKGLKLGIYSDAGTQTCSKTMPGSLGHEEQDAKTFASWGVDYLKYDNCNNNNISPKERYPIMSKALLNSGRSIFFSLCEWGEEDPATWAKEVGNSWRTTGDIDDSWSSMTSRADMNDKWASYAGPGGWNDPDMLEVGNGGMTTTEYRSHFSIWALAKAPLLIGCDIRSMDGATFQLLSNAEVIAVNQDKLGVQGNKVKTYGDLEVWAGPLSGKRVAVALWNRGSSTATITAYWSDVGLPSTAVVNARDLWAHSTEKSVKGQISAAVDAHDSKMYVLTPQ
# Peroxisome proliferator-activated receptor delta (Homo sapiens), sequence (Q03181 whole entry, looked up): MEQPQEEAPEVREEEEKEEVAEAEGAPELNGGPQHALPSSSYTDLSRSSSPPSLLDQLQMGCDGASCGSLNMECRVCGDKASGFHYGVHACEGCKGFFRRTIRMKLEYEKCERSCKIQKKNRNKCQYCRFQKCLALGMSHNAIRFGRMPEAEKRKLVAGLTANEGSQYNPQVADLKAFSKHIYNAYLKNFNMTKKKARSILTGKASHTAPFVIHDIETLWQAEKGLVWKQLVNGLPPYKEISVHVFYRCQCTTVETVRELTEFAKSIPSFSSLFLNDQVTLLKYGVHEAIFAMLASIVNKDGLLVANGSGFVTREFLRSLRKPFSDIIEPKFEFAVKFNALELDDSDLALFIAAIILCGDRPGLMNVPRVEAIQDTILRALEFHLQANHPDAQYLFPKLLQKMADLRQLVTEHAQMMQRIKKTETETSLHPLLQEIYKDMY
# DNA polymerase eta (Homo sapiens), sequence (Q9Y253 whole entry, looked up): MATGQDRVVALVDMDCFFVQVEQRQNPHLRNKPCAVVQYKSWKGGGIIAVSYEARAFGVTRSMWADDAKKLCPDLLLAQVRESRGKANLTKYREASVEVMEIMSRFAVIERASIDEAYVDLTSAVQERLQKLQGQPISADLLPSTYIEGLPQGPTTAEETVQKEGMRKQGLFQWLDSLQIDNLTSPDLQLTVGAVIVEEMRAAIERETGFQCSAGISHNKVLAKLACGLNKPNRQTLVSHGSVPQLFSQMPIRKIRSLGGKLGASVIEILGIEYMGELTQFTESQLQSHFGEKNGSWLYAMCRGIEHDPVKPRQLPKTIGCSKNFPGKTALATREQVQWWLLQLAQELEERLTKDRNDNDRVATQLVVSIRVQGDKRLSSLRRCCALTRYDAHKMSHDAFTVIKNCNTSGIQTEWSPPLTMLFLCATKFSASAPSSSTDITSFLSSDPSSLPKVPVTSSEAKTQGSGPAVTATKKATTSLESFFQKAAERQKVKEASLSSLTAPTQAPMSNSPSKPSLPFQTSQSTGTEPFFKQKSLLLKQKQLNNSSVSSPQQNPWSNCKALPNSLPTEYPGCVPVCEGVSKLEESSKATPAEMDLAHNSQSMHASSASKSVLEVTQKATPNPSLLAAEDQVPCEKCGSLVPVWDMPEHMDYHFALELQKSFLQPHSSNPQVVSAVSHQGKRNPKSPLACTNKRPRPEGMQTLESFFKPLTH
compound,measurement,setting,value
Cc1c(NC(=O)OC[C@@H]2COCCN2)cn2ncnc(Nc3ccc4c(cnn4Cc4cccc(F)c4)c3)c12,Potency,[1],1.22 µM (active)
same,Potency,[2],11.2 µM (active)
same,Potency,[3],inactive
C[C@@H](NC(=O)c1ncnc(N)c1Cl)c1ncc(C(=O)Nc2cc(C(F)(F)F)c(Cl)cn2)s1,Potency,[1],24.3 µM (active)
same,Potency,[3],inactive
same,"activity change, negative = inhibition",[4],-12.7%
C[C@@H]1CC=CC=CC=CC=C[C@@H](O[C@@H]2O[C@H](C)[C@@H](O)[C@H](N)[C@H]2O)C[C@@H]2O[C@](O)(C[C@@H](O)C[C@@H]3O[C@@H]3C=CC(=O)O1)C[C@H](O)[C@@H]2C(=O)O,Potency,[5],inactive
Cc1c(Cn2c(C)nc3c(C(=O)O)cc(N4CCOCC4)cc32)cccc1C(F)(F)F,Potency,[1],1.09 µM (active)
same,Potency,[3],inactive
same,"activity change, negative = inhibition",[4],-3.96%
COc1ccc(S(=O)(=O)Nc2cccnc2Nc2ccc(O)cc2)cc1,Potency,[1],0.273 µM (active)
same,Potency,[6],1.21 µM (active)
same,Potency,[4],6.31 µM (active)
same,Potency,[7],0.541 µM (active)
Nc1nc(N)c2nc(-c3cccc(O)c3)c(-c3cccc(O)c3)nc2n1,Potency,[1],8.63 µM (active)
same,"activity change, negative = inhibition",[4],-9.58%
C[C@@H]1C[C@@H]2O[C@H]2/C=C\C=C\C(=O)Cc2c(Cl)c(O)cc(O)c2C(=O)O1,Potency,[8],26.9 µM (active)
same,Potency,[1],6.31 µM (active)
C[C@]12CC[C@@H]3c4ccc(O)cc4CC[C@H]3[C@H]1CC[C@H]2O,Potency,[9],inactive
same,Potency,[1],9.68 µM (active)
same,Potency,[10],1.22 µM (active)
CC1=C(CC(=O)O)c2cc(F)ccc2C1=Cc1ccc(S(C)=O)cc1 (stereo unspecified),Potency,[1],38.5 µM (active)
same,Potency,[3],inactive
same,"activity change, negative = inhibition",[4],-11.8%
NC(=O)N1CCC(CC(=O)N2CCC([C@H]3c4ncc(Br)cc4CCc4cc(Cl)cc(Br)c43)CC2)CC1,Potency,[1],inactive
same,Potency,[10],12.2 µM (active)
same,"activity change, negative = inhibition",[4],-87.3%
CCCCCCN(CCCCCC)C(=O)Cc1c(-c2ccc(F)cc2)[nH]c2ccccc12,outcome,[11],inactive
same,outcome,[12],inactive
same,Potency,[1],inactive
COc1c(O)c2c(=O)cc(OC)c3c4c(OC)cc(=O)c5c(O)c(OC)c6c(c(c1C[C@@](C)(O)[C@H]6C(C)=O)c23)c54,Potency,[5],inactive
C#Cc1cccc(Nc2ncnc3cc(OCCOC)c(OCCO)cc23)c1,"parasite growth remaining, % of DMSO control (lower = more inhibition)",[13],36.9%
same,Potency,[1],10.9 µM (active)
same,Potency,[3],inactive
CCOC(=O)C1=C(C)NC(=S)NC1c1cccc(O)c1 (stereo unspecified),Potency,[1],0.344 µM (active)
same,Potency,[3],inactive
same,"activity change, negative = inhibition",[4],-13.9%
CC(C)=CCCC(C)=CCCC(C)=CCCC(C)=CCCC(C)=CCCC(C)=CCCC(C)=CCCC(C)=CCCC(C)=CCO,Potency,[5],21.7 µM (active)
Cc1ccn(-c2ccc(-c3ncco3)cc2)c(=O)c1-c1ccc2nc(N)ncc2c1,Potency,[1],3.43 µM (active)
same,Potency,[10],inactive
same,Potency,[3],inactive
same,Potency,[4],inactive
CC(=O)O[C@@H]1[C@@H](O)C2OC3C=C(C)C(=O)[C@@H](O)[C@]3(CO)C1(C)C21CO1 (stereo partly specified),Potency,[5],0.316 µM (active)
COC1CCC(OC2CC(C3(C)CCC4(CC(O)C(C)C(C(C)/C=C(\C)C(=O)C(C)CC(C)C(=O)O)O4)O3)OC3(OC(C4OC(O)(CO)C(C)CC4C)CC3C)C2C)OC1C (stereo unspecified),Potency,[5],inactive
c1ccc2c(Cc3c[nH]c4ccccc34)c[nH]c2c1,Potency,[1],4.32 µM (active)
same,Potency,[10],13.7 µM (active)
same,Potency,[3],inactive
CC(C)CNc1ccnc(NCc2csc(-c3ccccc3)n2)n1,Potency,[1],13.7 µM (active)
same,Potency,[10],15.3 µM (active)
same,Potency,[3],22.4 µM (active)
O=C1NC(=O)c2cc(Nc3ccccc3)c(Nc3ccccc3)cc21,outcome,[11],inactive
same,outcome,[14],inactive
same,outcome,[12],inactive
same,Potency,[1],inactive
same,Potency,[2],11.2 µM (active)
C=C1C(=O)OC2CC3(C)OC3CCC(C)=CC(OC(C)=O)C12 (stereo unspecified),Potency,[5],inactive
O=C1OC[C@H](Cc2ccc3c(c2)OCO3)/C1=C\c1ccc2c(c1)OCO2,Potency,[5],inactive
Cc1cnc(Nc2ccc(CN3CCOCC3)cc2)nc1Nc1cccc(S(=O)(=O)NC(C)(C)C)c1,Potency,[1],4.32 µM (active)
same,Potency,[3],12.6 µM (active)
COc1cc2ncnc(Nc3cccc(Br)c3)c2cc1OC,Potency,[1],0.344 µM (active)
same,"activity change, negative = inhibition",[4],-19.5%
CN(C)N=Nc1nc[nH]c1C(N)=O,Potency,[1],17.2 µM (active)
same,Potency,[3],inactive
CN(C)CCOc1ccc(C(=C(CCCl)c2ccccc2)c2ccccc2)cc1,"parasite growth, % of DMSO control",[15],67.8%
same,"parasite growth remaining, % of DMSO control (lower = more inhibition)",[13],55.4%
same,Potency,[1],12.2 µM (active)
CC=CC[C@@H](C)C(=O)[C@H]1C(=O)N[C@@H](C(C)C)C(=O)N(C)CC(=O)N(C)[C@@H](CC(C)C)C(=O)N[C@@H](C(C)C)C(=O)N(C)[C@@H](CC(C)C)C(=O)N[C@@H](C)C(=O)N[C@H](C)C(=O)N(C)[C@@H](CC(C)C)C(=O)N(C)[C@@H](CC(C)C)C(=O)N(C)[C@@H](C(C)C)C(=O)N1C,Potency,[5],inactive
c1cc(N[C@@H]2CCNC2)nc(-c2cnc3ccc(-c4cn[nH]c4)cn23)c1,Potency,[1],10.9 µM (active)
same,Potency,[10],inactive
same,Potency,[3],31.6 µM (active)
CCC1(O)C(=O)OCc2c1cc1n(c2=O)Cc2cc3cc(O)ccc3nc2-1 (stereo unspecified),Potency,[5],0.1 µM (active)
